Results on 20 compounds are retold here after PubChem BioAssay.

A word on the inhibition: it is the change of the read-out against control, counted positive when it falls.

Experiment [1] in a line: antimalarial activity against Dd2 strain (AID 2302;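 active means growth inhibition above 50% at the single 2 µM test dose, taken to imply half-maximal potency below 2 µM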;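 further: 0% = DMSO untreated growth and 100% = chloroquine plus artemisinin killed control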). As to conditions: P. falciparum Dd2 in RBCs, LDH growth readout, 72 h; at 2 µM; hits give high values.
The nature of experiment [2]: HepG2 cytotoxicity, primary screen, cytotoxicity control for P. falciparum antimalarial project, cell-based, ATP luminescence (AID 2303;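 active means inhibition above 50%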;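 further: 0% = DMSO wells and 100% = digitonin-killed cells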). The following applies: HepG2 viability, 24-48 h, at 10 µM, hits give high values.
The target in experiment [3] is L-lactate dehydrogenase (Plasmodium falciparum (isolate CDC / Honduras)) (UniProt Q27743). The experiment can be described thus: PfLDH activity inhibition – cell lysate, 3D7 strain, counter-screen for P. falciparum growth inhibition project (AID 2304).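 Further: 0% = vehicle and 100% = reference inhibitor.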 The following applies: P. falciparum 3D7 crude extract, LDH APAD/NBT absorbance; at 2 µM; hits give high values.
L-lactate dehydrogenase (Plasmodium falciparum (isolate CDC / Honduras)), sequence (Q27743 whole entry, looked up): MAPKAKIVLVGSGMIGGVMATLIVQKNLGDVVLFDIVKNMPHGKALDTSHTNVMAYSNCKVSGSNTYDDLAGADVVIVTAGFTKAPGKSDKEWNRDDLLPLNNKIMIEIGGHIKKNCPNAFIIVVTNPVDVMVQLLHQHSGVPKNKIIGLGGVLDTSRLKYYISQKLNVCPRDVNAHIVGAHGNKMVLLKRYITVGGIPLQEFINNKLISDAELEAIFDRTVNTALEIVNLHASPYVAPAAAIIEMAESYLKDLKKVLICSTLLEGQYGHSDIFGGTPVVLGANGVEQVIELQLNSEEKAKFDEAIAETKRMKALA
A short description of experiment [4]: inhibition of 3D7 malaria parasite growth – strain 3D7 (AID 2306).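 Further: 0% = DMSO wells and 100% = chloroquine plus artemisinin control wells.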 As to conditions: P. falciparum 3D7 erythrocytic growth, LDH absorbance, 72 h; at 2 µM; hits give high values.
The target in experiment [5] is Calcium-dependent protein kinase 1 (Plasmodium falciparum (isolate 3D7)) (UniProt P62344). The experiment in a line: PfCDPK1 kinase inhibitors, biochemical, TCAMS library (AID 1159585; cut-off not given, nearly all actives have IC50 up to about 0.98 µM;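 further: inhibitors leave more ATP so luminescence rises with inhibition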). The following applies: recombinant PfCDPK1, Kinase-Glo ATP depletion luminescence. On the technique in general: In Kinase-Glo more light means more ATP remaining.
Calcium-dependent protein kinase 1 (Plasmodium falciparum (isolate 3D7)), sequence (P62344 whole entry, looked up): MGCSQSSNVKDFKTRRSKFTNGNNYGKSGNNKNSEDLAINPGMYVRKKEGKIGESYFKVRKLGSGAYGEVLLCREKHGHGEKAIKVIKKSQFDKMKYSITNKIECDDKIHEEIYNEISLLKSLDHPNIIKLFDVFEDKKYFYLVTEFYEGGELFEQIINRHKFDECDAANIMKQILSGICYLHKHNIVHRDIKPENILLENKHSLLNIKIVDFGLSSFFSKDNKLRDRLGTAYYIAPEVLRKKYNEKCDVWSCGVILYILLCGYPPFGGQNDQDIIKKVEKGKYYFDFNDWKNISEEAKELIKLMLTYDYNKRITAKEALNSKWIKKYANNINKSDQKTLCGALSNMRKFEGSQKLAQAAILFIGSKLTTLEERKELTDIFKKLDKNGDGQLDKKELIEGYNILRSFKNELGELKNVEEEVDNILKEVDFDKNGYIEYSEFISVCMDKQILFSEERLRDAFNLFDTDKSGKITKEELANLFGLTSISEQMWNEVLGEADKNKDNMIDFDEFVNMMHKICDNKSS
The target in experiment [6] is Plasmodium falciparum protein kinase 6 (PK6, PF3D7_1337100) (UniProt Q8IDW1). The experiment can be described thus: PfPK6 kinase inhibitors, biochemical, TCAMS library (AID 1159586). As to conditions: recombinant PfPK6, Kinase-Glo ATP depletion luminescence.
Plasmodium falciparum protein kinase 6 (PK6, PF3D7_1337100), sequence (Q8IDW1 1-305): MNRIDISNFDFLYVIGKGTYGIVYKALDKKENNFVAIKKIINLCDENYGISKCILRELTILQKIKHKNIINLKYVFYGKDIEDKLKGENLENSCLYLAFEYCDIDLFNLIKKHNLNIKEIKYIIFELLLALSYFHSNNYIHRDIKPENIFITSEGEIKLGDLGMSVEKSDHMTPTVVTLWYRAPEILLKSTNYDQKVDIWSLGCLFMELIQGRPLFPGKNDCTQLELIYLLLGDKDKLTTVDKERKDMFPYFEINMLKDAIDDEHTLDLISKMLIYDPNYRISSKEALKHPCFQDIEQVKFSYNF
Experiment [7] addresses Protein kinase 7 (PK7), Plasmodium falciparum 3D7 (PF3D7_0213400) (UniProt Q7YTF7). The experiment in a line: inhibition of Plasmodium PK7 catalytic activity – biochemical, TCAMS antimalarial set, Kinase-Glo luminescence (AID 1159587). As to conditions: recombinant PfPK7, Kinase-Glo ATP depletion luminescence.
In experiment [8] the target is Calcium-dependent protein kinase 4 (Plasmodium falciparum (isolate 3D7)) (UniProt Q8IBS5). The experiment in a line: PfCDPK4 kinase inhibitors, biochemical, TCAMS library (AID 1159588; cut-off not given, nearly all actives have IC50 up to about 0.91 µM). As to conditions: recombinant PfCDPK4, Kinase-Glo ATP depletion luminescence.
Calcium-dependent protein kinase 4 (Plasmodium falciparum (isolate 3D7)), sequence (Q8IBS5 whole entry, looked up): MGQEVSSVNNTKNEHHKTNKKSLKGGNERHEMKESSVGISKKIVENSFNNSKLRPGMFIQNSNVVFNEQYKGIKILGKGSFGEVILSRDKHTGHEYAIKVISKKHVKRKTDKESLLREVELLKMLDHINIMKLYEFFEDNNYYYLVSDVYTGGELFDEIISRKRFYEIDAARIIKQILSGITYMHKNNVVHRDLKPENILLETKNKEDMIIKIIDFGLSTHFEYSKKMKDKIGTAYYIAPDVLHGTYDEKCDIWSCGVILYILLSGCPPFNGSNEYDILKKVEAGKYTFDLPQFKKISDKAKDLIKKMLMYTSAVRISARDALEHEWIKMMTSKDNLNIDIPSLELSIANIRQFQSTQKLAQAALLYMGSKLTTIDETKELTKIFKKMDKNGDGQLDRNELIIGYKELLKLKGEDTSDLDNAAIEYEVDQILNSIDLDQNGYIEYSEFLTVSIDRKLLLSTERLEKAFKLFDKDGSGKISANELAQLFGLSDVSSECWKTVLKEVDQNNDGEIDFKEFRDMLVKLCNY

A number with no mark means an inactive call. For some of these results: Potency and affinity values are given separately. Calls of active or inactive are those of the source. Unless noted, how the calls were made is not given here.

Protein kinase 7 (PK7), Plasmodium falciparum 3D7 (PF3D7_0213400), sequence (Q7YTF7 1-343): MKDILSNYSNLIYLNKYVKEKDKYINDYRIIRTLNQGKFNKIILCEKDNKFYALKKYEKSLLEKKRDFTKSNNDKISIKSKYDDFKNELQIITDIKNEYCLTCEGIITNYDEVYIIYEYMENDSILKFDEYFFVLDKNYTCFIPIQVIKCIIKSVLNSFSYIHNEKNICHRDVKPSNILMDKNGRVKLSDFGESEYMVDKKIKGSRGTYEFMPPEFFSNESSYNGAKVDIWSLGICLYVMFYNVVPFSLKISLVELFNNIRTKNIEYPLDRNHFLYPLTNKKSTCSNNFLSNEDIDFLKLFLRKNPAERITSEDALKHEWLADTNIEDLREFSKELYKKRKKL

For the compound `CC(=O)Nc1cccc(CNc2cc(C)nc(Nc3ccc(C)cc3)n2)c1`, the growth inhibition in experiment [1] is 23%; in experiment [4], 82% (active). In addition, the inhibition in experiment [2] is 18%; in experiment [3] it was 0%. Besides, the result in experiment [5], in experiment [6], in experiment [7] and in experiment [8] was inactive.

For the compound `Cc1nc(SCC(=O)N2CCCC2=O)c2c(C)c(C)sc2n1`, the growth inhibition was 0% in experiment [1] and 96% (active) in experiment [4]. For the same compound, the inhibition in experiment [2] is 45%; in experiment [3] it was 2%. Further, the outcome in experiment [5], in experiment [6], in experiment [7] and in experiment [8] was inactive.

As for `CCN(CCCN1CCCCC1)c1cc(C)nc(Nc2cc(C(F)(F)F)ccc2C)n1`, the growth inhibition in experiment [1] was 41%; in experiment [4] it was 96% (active). Besides, the inhibition in experiment [2] was 35%; in experiment [3], -2%. In addition, the outcome in experiment [5], in experiment [6], in experiment [7] and in experiment [8] was inactive.

Take `c1ccc(CCNCc2ccc(-c3cccc(CNc4ccc5ncccc5c4)c3)cc2)cc1`: the results for the growth inhibition in experiment [1] and in experiment [4] were 17% and 91% (active), respectively. Moreover, the inhibition is 30% in experiment [2] and 3% in experiment [3]. Further, the result in experiment [5], in experiment [6], in experiment [7] and in experiment [8] was inactive.

For the compound `O=C(Cn1c(SCc2cccc(F)c2F)cc(=O)c2ccccc21)N(CCn1ccnc1)Cc1ccc(-c2ccc(C(F)(F)F)cc2)cc1`, the growth inhibition was 94% (active) in experiment [1] and 100% (active) in experiment [4]. In addition, the inhibition was 20% in experiment [2] and -2% in experiment [3]. Further, the result in experiment [5], in experiment [6], in experiment [7] and in experiment [8] was inactive.

Consider `Cc1cc(C2CCN(CCCCNC(=O)c3ccc(NC(=O)c4ccc(Cl)cc4)cc3)CC2)c(C)cc1OCCN(C)C`, for which the growth inhibition was 77% (active) in experiment [1] and 100% (active) in experiment [4]. For the same compound, the inhibition in experiment [2] was 18%; in experiment [3], -1%. In addition, the outcome in experiment [5], in experiment [6], in experiment [7] and in experiment [8] was inactive.

For the compound `CCCCCCNC(=O)C1Cc2c([nH]c3ccc(Br)cc23)C2(CCN(CCc3ccccc3)CC2)N1` (stereo not given), the growth inhibition in experiment [1] is 94% (active); in experiment [4] it was 100% (active). Moreover, the inhibition in experiment [2] was 36%; in experiment [3], 0%. The outcome in experiment [5], in experiment [6], in experiment [7] and in experiment [8] was inactive.

For the compound `O=C1Nc2cccc3c2C1(CCCCN1CCC(c2c[nH]c4cc(C(F)(F)F)ccc24)CC1)CCC3` (stereo not given), the results for the growth inhibition in experiment [1] and in experiment [4] were 79% (active) and 99% (active), respectively. In addition, the inhibition in experiment [2] was 99% (active); in experiment [3] it was 3%. The outcome in experiment [5], in experiment [6], in experiment [7] and in experiment [8] was inactive.

Consider `COc1ccc(NC(=O)[C@H](Cc2ccccc2)Nc2cc(C)nc(Nc3ccccc3)n2)cc1`, for which the growth inhibition in experiment [1] is 92% (active); in experiment [4], 101% (active). The values for the inhibition in experiment [2] and in experiment [3] were 0% and 2%, respectively. The outcome in experiment [5], in experiment [6], in experiment [7] and in experiment [8] was inactive.

For `CC1CN(Cc2ccccc2)CCN1c1ccc(NC(=O)c2cccs2)cc1` (stereo not given), the growth inhibition in experiment [1] and in experiment [4] was 96% (active) throughout. Also, the inhibition is 0% in experiment [2] and -2% in experiment [3]. For the same compound, the outcome in experiment [5], in experiment [6], in experiment [7] and in experiment [8] was inactive.

For the compound `Cc1cc(=O)c(-c2ccc(Sc3ccc(Cl)cc3)cc2)c(C)[nH]1`, the figures for the growth inhibition in experiment [1] and in experiment [4] were 84% (active) and 92% (active), respectively. For the same compound, the inhibition was -3% in experiment [2] and -7% in experiment [3]. Also, the outcome in experiment [5], in experiment [6], in experiment [7] and in experiment [8] was inactive.

`COc1ccc(CNC2CCN(C)CC2)cc1-c1ccc(S(=O)(=O)NCCc2ccccn2)c(F)c1`: the growth inhibition is 55% (active) in experiment [1] and 101% (active) in experiment [4]. The inhibition in experiment [2] was 3%; in experiment [3], 1%. Further, the outcome in experiment [5], in experiment [6], in experiment [7] and in experiment [8] was inactive.

Regarding `Cc1noc(-c2ccccc2)c1NC(=O)N1CCN(CCCCCCNC(=O)/C=C/c2ccc(Cl)c(Cl)c2)CC1`, the figures for the growth inhibition in experiment [1] and in experiment [4] were 1% and 95% (active), respectively. Also, the values for the inhibition in experiment [2] and in experiment [3] were 6% and 2%, respectively. For the same compound, the result in experiment [5], in experiment [6], in experiment [7] and in experiment [8] was inactive.

On to `NC(=O)COc1c(C2CCN(CCN3CCC(CNC(=O)c4ccc(-c5ccc(C(F)(F)F)cc5)cc4)CC3)CC2)ccc2c1CCCC2`, for which the figures for the growth inhibition in experiment [1] and in experiment [4] were 68% (active) and 87% (active), respectively. For the same compound, the inhibition in experiment [2] is 32%; in experiment [3] it was -1%. Moreover, the result in experiment [5], in experiment [6], in experiment [7] and in experiment [8] was inactive.

As to `CCCc1ccc(C2CCN(CCCCNC(=O)c3ccc(NC(=O)c4ccc(Cl)cc4)cc3)CC2)cc1`, the growth inhibition in experiment [1] and in experiment [4] was 100% (active) throughout. In addition, the inhibition in experiment [2] was 39%; in experiment [3], 1%. Besides, the result in experiment [5], in experiment [6], in experiment [7] and in experiment [8] was inactive.

Take `Fc1ccc2nc(-c3cccc(-c4cccc(CNCc5ccccc5)c4)c3)[nH]c2c1`: the growth inhibition in experiment [1] was 52% (active); in experiment [4], 102% (active). Besides, the inhibition is 24% in experiment [2] and -9% in experiment [3]. Moreover, the result in experiment [5], in experiment [6], in experiment [7] and in experiment [8] was inactive.

Turning to `Nc1nccc2ccc(-c3ccc(OCc4ccccc4)cc3)cc12`, the growth inhibition in experiment [1] was 67% (active); in experiment [4], 101% (active). Moreover, the results for the inhibition in experiment [2] and in experiment [3] were 40% and -8%, respectively. In addition, the outcome in experiment [5], in experiment [6], in experiment [7] and in experiment [8] was inactive.

As for `CCNc1cc(C(=O)N[C@@H](Cc2ccccc2)[C@H](O)CNC(C)(C)CCCC(C)C)cc(N2CCCCS2(=O)=O)c1`, the growth inhibition in experiment [1] and in experiment [4] was 98% (active) in each case. For the same compound, the inhibition was 5% in experiment [2] and 2% in experiment [3]. Further, the result in experiment [5], in experiment [6], in experiment [7] and in experiment [8] was inactive.

With `CNc1ccc(CNCc2cccc(-c3ccc(-c4nc5ccc(C(F)(F)F)cc5[nH]4)cc3)c2)cc1`, the results for the growth inhibition in experiment [1] and in experiment [4] were 100% (active) and 101% (active), respectively. Moreover, the inhibition in experiment [2] is 21%; in experiment [3], 0%. Also, the outcome in experiment [5], in experiment [6], in experiment [7] and in experiment [8] was inactive.

Take `CN(C)CCC1CCN(CCS(=O)(=O)c2cccc(Nc3ccc(-c4ccsc4)cn3)c2)CC1`: the growth inhibition is 6% in experiment [1] and 97% (active) in experiment [4]. Besides, the inhibition in experiment [2] was 49%; in experiment [3] it was 0%. For the same compound, the result in experiment [5], in experiment [6], in experiment [7] and in experiment [8] was inactive.
